Source: the supplement of paper PMC11732987, “Enantioselective OTUD7B fragment discovery through chemoproteomics screening and high-throughput optimisation” (Communications Chemistry, 2025)
Values without a mark were called inactive.

The molecules below were run against T1, VCPIP1 (UniProt Q96JH7) (assay: log2 ratio of Biotin-Ahx-Ub-VS probe labelling (fragment/DMSO); higher = less target engagement (more negative = stronger competition), active = hit call of the paper (q ≤ 0.05, log2 ratio ≤ -1)). Conditions: compound concentration: 200 uM; treatment time: 3 h.
T1 sequence (whole entry): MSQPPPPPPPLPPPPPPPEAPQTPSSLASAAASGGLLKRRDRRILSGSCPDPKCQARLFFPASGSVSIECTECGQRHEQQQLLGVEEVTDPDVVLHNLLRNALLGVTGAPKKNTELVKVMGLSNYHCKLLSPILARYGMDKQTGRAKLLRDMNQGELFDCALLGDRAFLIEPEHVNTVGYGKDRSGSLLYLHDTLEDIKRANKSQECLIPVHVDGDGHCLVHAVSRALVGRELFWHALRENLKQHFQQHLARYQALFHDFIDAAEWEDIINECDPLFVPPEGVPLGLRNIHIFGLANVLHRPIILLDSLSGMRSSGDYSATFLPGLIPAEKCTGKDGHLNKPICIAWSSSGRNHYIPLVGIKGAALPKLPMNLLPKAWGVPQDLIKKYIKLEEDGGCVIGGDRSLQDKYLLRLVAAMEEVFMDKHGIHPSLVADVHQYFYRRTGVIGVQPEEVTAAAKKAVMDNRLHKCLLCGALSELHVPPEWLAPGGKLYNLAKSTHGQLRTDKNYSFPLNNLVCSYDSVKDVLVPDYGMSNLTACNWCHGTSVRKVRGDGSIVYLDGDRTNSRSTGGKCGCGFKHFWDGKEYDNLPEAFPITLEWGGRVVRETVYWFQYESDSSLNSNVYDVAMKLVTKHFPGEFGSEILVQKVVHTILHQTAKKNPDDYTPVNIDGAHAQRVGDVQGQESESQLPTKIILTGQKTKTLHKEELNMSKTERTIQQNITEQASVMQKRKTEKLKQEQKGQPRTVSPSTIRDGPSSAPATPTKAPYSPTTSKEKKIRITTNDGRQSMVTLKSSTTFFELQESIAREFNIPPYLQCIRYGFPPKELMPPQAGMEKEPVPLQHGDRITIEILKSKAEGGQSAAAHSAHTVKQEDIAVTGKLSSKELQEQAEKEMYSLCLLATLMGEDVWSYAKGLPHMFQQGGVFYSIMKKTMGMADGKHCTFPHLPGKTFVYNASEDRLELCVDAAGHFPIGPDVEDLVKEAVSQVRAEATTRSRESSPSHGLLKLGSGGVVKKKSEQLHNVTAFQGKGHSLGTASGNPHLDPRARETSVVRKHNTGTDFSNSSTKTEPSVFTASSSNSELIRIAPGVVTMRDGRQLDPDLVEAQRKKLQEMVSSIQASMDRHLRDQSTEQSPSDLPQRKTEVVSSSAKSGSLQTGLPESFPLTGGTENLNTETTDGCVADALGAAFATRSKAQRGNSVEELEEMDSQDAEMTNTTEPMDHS
Experimental: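 Competitive ABPP in HEK293T cell lysate. Lysates were treated with each chloroacetamide fragment at 200 µM for 3 h, then with Biotin-Ahx-Ub-VS (0.5 µM, 1 h), NeutrAvidin-enriched and analysed by diaPASEF LC-MS/MS. Protein LFQ was median-normalised; average log2 ratio is fragment/DMSO from an unpaired t-test (n=3 treated, n=44 DMSO). Hits: q ≤ 0.05, log2 ratio ≤ -1, unique peptides ≥ 2.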

SMILES	log2 ratio of Biotin-Ahx-Ub-VS probe labelling
O=C(CCl)N1CCc2nc[nH]c2C1c1ccc(Cl)cc1 (stereo not given)	-1.07 (active)
CCN1C(=O)C2CN(C(=O)CCl)CCN2C1=O (stereo not given)	0.103
O=C(CCl)N1CCCC2CCCCC21 (stereo not given)	-2.13 (active)
Cc1cccnc1NC(=O)C1CCN(C(=O)CCl)CC1.Cl	-0.543
CCC(NC(=O)CCl)c1ccc(Cl)cc1 (stereo not given)	-0.836
O=C(CCl)Nc1nnc(CC(F)(F)F)o1	-0.723
Cl.O=C(CCl)NCCc1ncc(F)cc1F	-1.69 (active)
COCC[C@@H](NC(=O)CCl)c1ccccc1	-0.654
O=C(CCl)N1CCC(C(O)c2ccc(F)cc2)CC1 (stereo not given)	-0.764
O=C(CCl)NCc1cccc(N2CCCC2=O)c1	-1.04 (active)
CN(C(=O)CCl)c1nc2ccccc2s1	-0.54
Cc1cc(C2CCCN2C(=O)CCl)nn1C.Cl (stereo not given)	-0.866
O=C(CCl)NC1CCC(C(F)(F)F)CC1 (stereo not given)	-1.35 (active)
O=C(CCl)N1CCCCC12CCOCC2	-0.562
Cl.Cn1nccc1C(NC(=O)CCl)c1ccccc1 (stereo not given)	-1.2 (active)
O=C(CCl)NC(Cn1ccccc1=O)c1ccccc1 (stereo not given)	-0.334
Cl.Cn1ncc2c1CC(NC(=O)CCl)CC2 (stereo not given)	-0.665
O=C(CCl)NCc1cccc(F)c1	-1.16 (active)
CN(C)C(=O)c1ccc(NC(=O)CCl)cc1	-0.601
Cc1cccc(C(CNC(=O)CCl)N2CCOCC2)c1.Cl (stereo not given)	-0.833

SMILES	log2 ratio of Biotin-Ahx-Ub-VS probe labelling
O=C(CCl)NCCC1=CCCCC1	-0.647
COc1ccc(C2CCCN2C(=O)CCl)c(OC)c1 (stereo not given)	-0.545
N#Cc1ccc(Cl)cc1NC(=O)CCl	-1.7 (active)
Cl.O=C(CN1CCN(C(=O)CCl)CC1)Nc1ccc(F)cc1	-0.257
O=C(CCl)NC1CCS(=O)(=O)c2ccccc21 (stereo not given)	-1.22 (active)
CC(NC(=O)CCl)c1csc(-c2ccccc2)n1.Cl (stereo not given)	-2.16 (active)
Cc1cc(CC(C)NC(=O)CCl)n[nH]1 (stereo not given)	0.107
O=C(CCl)N1c2ccccc2NC(=O)C12CCCC2	-0.744
Cc1n[nH]c2c1CN(C(=O)CCl)CC2	-1.02 (active)
Cc1ccc(CC(CO)CNC(=O)CCl)cc1 (stereo not given)	-2.23 (active)
O=C(CCl)NC1CCC2(CC1)OCCO2	-0.827
Cl.O=C(CCl)NCc1ccnc(Oc2ccccc2F)c1	-2.73 (active)
Cc1cccc2nc(CCNC(=O)CCl)cn12.Cl	-1.77 (active)
COc1ccc(Cl)cc1NC(=O)CCl	-1.52 (active)
C[C@@H](NC(=O)CCl)c1cccc(C#N)c1	-0.466
CNC(=O)C1CCN(C(=O)CCl)CC1	-0.28
O=C(CCl)NCC1(c2ccccc2)CC1	-2.43 (active)
Cl.Cn1ncc2c1CCCC2NC(=O)CCl (stereo not given)	-1.7 (active)
O=C(CCl)Nc1cc2c(cc1Cl)OCCO2	-0.947
O=C(CCl)N(Cc1ccsc1)C1CC1	-0.642
